Test results taken from PMC7862700, “An all-to-all approach to the identification of sequence-specific readers for epigenetic DNA modifications on cytosine”.

What was measured:
Assay in all cases: DAPPL (digital affinity profiling via proximity ligation, sequencing); 10 mM Tris-HCl pH 7.5, 50 mM NaCl, 1 mM DTT, 4% glycerol, room temperature, 30 min; GST-TFs on glutathione beads, 16-mer random dsDNA library, 0.1% formaldehyde crosslink after washing; high values mean tight binding
[1] = biological target: T1, FLI1 (Homo sapiens, UniProt Q01543 1-452); settings: protein: recombinant; tags: N-terminal GST; dsDNA, one strand shown
T1 sequence: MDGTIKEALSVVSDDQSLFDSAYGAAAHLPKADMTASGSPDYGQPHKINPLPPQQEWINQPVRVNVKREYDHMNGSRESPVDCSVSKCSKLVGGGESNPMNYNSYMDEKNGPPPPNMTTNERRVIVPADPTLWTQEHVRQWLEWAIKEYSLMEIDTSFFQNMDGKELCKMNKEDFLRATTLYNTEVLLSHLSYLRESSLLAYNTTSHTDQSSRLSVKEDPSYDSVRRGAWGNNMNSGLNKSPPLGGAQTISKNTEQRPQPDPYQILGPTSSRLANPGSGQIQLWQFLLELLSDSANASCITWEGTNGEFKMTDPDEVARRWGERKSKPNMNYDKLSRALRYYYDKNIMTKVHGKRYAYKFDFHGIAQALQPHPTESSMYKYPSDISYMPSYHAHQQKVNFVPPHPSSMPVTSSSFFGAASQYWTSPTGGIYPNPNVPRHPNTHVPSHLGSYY
In short: (§1)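 A tag-only sample was pooled with DNA-barcoded human transcription factors that had been expressed in yeast as GST fusions and captured on glutathione beads. The pools were incubated for 30 min at room temperature with 200 nmole of a random double-stranded 16-mer DNA library in Tris/NaCl/DTT/glycerol buffer, then washed, crosslinked with 0.1% formaldehyde, proximity-ligated (BsaI/T4 ligase, 1 h, 37 °C), PCR-amplified and sequenced on an Illumina NextSeq500. Binding signal is each hexamer's read frequency for a factor divided by its frequency for the tag-only sample.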

[2] = biological target: T2, ELK1 (Homo sapiens, UniProt P19419 1-428); settings: protein: recombinant; tags: N-terminal GST; dsDNA, one strand shown
T2 sequence: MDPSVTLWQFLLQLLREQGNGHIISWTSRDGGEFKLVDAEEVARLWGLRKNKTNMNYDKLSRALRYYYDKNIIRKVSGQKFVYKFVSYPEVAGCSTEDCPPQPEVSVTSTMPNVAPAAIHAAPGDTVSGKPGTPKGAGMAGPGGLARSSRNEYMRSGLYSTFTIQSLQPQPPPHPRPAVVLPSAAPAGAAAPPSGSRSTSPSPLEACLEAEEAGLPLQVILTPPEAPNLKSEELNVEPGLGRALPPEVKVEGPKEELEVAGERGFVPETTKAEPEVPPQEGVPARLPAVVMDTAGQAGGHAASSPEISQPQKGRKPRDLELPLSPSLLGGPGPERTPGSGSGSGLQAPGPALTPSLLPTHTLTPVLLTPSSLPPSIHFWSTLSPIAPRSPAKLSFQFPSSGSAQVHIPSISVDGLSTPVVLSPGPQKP
In short: as §1

[3] = biological target: T3, GABPA (Homo sapiens, UniProt Q06546 1-454); settings: protein: recombinant; tags: N-terminal GST; dsDNA, one strand shown
T3 sequence: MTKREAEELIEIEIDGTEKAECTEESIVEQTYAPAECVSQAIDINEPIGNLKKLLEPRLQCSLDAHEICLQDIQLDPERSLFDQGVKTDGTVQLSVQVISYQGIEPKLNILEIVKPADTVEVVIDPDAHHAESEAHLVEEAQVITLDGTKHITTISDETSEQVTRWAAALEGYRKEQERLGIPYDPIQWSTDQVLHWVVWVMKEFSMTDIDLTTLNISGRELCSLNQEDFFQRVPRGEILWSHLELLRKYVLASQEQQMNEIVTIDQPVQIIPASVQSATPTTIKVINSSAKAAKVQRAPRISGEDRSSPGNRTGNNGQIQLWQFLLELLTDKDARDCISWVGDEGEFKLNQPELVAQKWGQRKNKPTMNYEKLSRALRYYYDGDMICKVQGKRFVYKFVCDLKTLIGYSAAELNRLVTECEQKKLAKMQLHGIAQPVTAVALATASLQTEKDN
In short: as §1

[4] = biological target: T4, ERG (Homo sapiens, UniProt P11308 1-479); settings: protein: recombinant; tags: N-terminal GST; dsDNA, one strand shown
T4 sequence: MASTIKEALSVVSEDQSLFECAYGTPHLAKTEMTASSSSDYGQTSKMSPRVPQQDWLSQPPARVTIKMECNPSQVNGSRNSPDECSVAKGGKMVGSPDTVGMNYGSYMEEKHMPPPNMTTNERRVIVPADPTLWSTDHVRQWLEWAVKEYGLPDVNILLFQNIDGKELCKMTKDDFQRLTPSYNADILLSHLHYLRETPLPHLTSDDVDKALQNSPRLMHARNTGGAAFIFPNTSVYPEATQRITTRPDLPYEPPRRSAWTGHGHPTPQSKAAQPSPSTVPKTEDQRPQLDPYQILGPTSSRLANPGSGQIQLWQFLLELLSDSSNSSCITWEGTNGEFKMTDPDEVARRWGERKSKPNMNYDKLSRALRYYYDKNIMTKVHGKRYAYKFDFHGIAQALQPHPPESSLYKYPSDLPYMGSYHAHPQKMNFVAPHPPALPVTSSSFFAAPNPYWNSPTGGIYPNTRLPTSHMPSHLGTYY
In short: as §1

[5] = biological target: ELF1 (Homo sapiens, UniProt P32519 1-619); settings: protein: recombinant; tags: N-terminal GST; dsDNA, one strand shown
In short: as §1

[6] = biological target: T5, EHF (Homo sapiens, UniProt Q9NZC4 1-300); settings: protein: recombinant; tags: N-terminal GST; dsDNA, one strand shown
T5 sequence: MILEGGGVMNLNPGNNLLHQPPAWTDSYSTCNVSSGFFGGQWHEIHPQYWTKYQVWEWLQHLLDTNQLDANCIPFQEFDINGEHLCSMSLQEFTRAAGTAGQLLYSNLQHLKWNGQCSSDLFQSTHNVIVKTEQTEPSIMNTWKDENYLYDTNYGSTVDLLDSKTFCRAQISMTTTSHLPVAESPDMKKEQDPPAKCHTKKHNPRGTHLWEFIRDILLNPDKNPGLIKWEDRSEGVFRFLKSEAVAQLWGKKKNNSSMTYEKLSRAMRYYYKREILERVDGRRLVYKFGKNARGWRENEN
In short: as §1

[7] = biological target: SPI1 (Homo sapiens, UniProt P17947 1-270); settings: protein: recombinant; tags: N-terminal GST; dsDNA, one strand shown
In short: as §1

[8] = biological target: SPIB (Homo sapiens, UniProt Q01892 1-262); settings: protein: recombinant; tags: N-terminal GST; dsDNA, one strand shown
In short: as §1

[9] = biological target: T6, ELK3 (Homo sapiens, UniProt P41970 1-407); settings: protein: recombinant; tags: N-terminal GST; dsDNA, one strand shown
T6 sequence: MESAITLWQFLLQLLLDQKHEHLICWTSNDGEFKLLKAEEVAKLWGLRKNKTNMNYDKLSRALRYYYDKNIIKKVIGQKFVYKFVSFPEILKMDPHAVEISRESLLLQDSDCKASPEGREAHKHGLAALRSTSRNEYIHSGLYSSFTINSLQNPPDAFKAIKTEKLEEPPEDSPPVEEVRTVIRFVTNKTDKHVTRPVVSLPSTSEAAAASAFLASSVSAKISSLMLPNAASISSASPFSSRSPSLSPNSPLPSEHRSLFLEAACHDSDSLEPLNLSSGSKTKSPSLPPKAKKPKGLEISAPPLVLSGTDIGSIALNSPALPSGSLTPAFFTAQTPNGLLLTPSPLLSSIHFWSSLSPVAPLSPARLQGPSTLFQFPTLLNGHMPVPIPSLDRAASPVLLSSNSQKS
In short: as §1

[10] = biological target: T7, FEV (Homo sapiens, UniProt Q99581 1-238); settings: protein: recombinant; tags: N-terminal GST; dsDNA, one strand shown
T7 sequence: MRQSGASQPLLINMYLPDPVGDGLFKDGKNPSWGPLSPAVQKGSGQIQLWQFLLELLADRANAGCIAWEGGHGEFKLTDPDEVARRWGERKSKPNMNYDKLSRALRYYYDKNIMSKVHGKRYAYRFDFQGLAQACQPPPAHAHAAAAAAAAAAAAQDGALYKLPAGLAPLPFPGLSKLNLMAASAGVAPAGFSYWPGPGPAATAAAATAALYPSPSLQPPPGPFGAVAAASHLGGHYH
In short: as §1

[11] = biological target: ETV5 (Homo sapiens, UniProt P41161 1-510); settings: protein: recombinant; tags: N-terminal GST; dsDNA, one strand shown
In short: as §1

[12] = biological target: HSF1 (Homo sapiens, UniProt Q00613 1-529); settings: protein: recombinant; tags: N-terminal GST; chain copies: 3; dsDNA, one strand shown
In short: as §1

[13] = biological target: T8, SPIC (Homo sapiens, UniProt Q8N5J4 1-248); settings: protein: recombinant; tags: N-terminal GST; dsDNA, one strand shown
T8 sequence: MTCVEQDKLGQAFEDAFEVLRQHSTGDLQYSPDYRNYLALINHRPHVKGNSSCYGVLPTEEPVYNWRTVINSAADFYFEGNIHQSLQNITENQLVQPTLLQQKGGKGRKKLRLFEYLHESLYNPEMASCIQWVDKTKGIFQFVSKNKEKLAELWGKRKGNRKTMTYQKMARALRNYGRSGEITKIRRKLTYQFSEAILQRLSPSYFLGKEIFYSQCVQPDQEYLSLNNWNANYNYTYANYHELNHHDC
In short: as §1

[14] = biological target: ELF4 (Homo sapiens, UniProt Q99607 1-663); settings: protein: recombinant; tags: N-terminal GST; dsDNA, one strand shown
In short: as §1

[15] = biological target: T9, ELK4 (Homo sapiens, UniProt P28324-2 1-405); settings: protein: recombinant; tags: N-terminal GST; dsDNA, one strand shown
T9 sequence: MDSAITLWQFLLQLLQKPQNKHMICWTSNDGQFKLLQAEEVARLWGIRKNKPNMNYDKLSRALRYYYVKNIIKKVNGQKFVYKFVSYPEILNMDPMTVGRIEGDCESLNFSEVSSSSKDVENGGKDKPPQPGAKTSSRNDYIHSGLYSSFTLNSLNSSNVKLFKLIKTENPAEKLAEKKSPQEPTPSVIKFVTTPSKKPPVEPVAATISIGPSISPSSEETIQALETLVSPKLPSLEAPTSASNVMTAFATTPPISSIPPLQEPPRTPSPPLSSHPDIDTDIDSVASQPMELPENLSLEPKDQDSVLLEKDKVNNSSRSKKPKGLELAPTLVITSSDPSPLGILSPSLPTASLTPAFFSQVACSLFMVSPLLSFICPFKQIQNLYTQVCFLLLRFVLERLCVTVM
In short: as §1

[16] = biological target: T10, ETV2 (Homo sapiens, UniProt O00321 1-342); settings: protein: recombinant; tags: N-terminal GST; dsDNA, one strand shown
T10 sequence: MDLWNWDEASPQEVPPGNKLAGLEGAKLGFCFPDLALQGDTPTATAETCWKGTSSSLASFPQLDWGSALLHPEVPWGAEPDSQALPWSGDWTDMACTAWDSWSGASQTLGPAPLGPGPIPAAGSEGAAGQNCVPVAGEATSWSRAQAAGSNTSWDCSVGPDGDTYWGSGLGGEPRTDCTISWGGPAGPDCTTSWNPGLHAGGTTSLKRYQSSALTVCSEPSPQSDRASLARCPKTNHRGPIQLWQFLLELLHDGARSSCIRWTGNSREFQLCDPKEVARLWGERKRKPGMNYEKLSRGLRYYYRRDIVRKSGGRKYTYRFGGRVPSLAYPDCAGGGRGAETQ
In short: as §1

[17] = biological target: T11, ELF3 (Homo sapiens, UniProt P78545 1-371); settings: protein: recombinant; tags: N-terminal GST; dsDNA, one strand shown
T11 sequence: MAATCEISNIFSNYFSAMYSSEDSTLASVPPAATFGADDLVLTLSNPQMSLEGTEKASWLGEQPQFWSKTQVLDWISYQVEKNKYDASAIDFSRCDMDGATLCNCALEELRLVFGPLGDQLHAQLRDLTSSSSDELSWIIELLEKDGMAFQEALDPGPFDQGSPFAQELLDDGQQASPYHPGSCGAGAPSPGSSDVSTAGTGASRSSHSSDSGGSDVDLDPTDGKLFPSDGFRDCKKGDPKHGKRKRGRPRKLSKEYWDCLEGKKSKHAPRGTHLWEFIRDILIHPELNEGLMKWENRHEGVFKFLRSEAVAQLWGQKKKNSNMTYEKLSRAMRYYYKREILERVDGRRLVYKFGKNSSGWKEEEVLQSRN
In short: as §1

[18] = biological target: CRX (Homo sapiens, UniProt O43186 1-299); settings: protein: recombinant; tags: N-terminal GST; dsDNA, one strand shown
In short: as §1

[19] = biological target: ETV1 (Homo sapiens, UniProt P50549 1-477); settings: protein: recombinant; tags: N-terminal GST; dsDNA, one strand shown
In short: as §1

HSF1, sequence (Q00613 whole entry): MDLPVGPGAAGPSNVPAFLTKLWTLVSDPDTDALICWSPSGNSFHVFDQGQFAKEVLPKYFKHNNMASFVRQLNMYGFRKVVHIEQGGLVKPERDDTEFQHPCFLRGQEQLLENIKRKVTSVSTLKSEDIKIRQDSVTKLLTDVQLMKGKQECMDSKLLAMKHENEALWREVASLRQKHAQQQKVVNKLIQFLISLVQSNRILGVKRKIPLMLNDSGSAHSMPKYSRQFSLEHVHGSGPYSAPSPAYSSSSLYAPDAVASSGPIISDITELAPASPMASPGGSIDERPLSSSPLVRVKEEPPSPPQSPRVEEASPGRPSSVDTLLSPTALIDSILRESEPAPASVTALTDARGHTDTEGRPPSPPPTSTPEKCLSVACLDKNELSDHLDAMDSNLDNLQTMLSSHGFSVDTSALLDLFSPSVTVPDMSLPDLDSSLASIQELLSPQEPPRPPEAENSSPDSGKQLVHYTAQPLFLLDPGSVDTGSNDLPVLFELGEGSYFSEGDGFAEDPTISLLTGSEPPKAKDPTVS
SPIB, sequence (Q01892 whole entry): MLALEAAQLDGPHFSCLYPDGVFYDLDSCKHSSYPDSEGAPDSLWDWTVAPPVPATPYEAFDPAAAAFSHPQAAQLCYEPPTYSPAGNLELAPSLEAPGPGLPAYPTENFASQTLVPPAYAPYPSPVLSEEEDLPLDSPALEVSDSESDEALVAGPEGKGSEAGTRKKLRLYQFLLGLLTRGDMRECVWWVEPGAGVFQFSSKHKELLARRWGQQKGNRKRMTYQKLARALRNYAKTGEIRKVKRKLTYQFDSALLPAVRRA
ETV1, sequence (P50549 whole entry): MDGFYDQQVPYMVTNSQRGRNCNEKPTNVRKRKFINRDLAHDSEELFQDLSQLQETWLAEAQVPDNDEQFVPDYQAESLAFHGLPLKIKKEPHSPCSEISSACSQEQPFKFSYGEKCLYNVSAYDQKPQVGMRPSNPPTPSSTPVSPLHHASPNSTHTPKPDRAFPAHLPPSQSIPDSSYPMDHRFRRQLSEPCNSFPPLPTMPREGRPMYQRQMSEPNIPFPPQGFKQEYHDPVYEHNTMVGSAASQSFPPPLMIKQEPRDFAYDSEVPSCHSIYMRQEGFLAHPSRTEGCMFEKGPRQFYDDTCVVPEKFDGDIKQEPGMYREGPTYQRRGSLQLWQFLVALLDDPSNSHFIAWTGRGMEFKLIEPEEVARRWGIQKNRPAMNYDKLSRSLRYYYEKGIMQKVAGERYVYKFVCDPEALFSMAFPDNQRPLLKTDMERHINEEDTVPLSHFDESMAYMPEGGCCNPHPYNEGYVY
ETV5, sequence (P41161 whole entry): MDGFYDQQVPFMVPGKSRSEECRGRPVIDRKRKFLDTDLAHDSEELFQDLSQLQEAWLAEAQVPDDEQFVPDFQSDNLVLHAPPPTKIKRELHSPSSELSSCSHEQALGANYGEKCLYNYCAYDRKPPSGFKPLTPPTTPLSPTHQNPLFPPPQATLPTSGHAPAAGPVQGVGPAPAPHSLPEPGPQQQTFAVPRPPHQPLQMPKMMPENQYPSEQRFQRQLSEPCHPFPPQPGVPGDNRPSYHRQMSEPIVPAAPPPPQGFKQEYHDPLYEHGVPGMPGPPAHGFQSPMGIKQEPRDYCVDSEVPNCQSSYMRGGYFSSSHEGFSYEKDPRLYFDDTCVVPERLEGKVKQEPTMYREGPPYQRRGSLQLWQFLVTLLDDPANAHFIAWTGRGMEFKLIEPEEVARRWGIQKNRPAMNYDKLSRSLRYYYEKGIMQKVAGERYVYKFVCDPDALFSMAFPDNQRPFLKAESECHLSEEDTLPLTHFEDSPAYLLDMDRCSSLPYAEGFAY
ELF1, sequence (P32519 whole entry): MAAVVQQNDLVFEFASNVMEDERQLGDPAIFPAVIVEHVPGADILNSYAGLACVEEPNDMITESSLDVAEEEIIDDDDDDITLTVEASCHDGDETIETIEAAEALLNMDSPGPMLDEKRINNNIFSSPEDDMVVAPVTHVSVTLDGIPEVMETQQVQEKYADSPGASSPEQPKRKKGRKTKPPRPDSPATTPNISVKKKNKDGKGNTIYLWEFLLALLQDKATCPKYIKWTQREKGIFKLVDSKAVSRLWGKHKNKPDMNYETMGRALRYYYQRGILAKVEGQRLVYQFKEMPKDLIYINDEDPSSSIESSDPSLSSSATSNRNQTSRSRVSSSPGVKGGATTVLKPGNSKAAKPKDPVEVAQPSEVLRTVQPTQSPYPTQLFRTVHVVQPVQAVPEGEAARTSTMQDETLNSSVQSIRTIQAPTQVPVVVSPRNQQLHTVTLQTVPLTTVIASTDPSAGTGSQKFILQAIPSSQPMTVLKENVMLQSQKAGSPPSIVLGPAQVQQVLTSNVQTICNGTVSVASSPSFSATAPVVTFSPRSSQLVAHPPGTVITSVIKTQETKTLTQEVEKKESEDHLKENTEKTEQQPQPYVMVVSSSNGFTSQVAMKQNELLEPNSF
ELF4, sequence (Q99607 whole entry): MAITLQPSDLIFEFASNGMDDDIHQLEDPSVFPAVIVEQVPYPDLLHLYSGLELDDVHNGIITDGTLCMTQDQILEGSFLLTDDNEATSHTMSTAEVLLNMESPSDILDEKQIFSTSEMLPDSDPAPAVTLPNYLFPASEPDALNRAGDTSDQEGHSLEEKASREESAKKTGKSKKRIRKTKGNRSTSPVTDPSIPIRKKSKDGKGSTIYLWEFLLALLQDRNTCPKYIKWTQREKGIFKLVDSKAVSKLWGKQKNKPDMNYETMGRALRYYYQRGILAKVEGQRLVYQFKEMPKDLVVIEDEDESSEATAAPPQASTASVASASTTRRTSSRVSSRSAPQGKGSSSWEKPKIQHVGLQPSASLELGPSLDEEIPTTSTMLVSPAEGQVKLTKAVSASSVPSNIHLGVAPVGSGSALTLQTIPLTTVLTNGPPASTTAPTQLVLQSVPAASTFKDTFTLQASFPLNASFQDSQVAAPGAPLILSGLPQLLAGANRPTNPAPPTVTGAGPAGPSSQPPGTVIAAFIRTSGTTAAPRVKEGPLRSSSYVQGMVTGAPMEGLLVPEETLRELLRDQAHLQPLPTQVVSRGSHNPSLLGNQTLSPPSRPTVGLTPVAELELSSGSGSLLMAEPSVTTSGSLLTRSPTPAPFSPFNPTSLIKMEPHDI
CRX, sequence (O43186 whole entry): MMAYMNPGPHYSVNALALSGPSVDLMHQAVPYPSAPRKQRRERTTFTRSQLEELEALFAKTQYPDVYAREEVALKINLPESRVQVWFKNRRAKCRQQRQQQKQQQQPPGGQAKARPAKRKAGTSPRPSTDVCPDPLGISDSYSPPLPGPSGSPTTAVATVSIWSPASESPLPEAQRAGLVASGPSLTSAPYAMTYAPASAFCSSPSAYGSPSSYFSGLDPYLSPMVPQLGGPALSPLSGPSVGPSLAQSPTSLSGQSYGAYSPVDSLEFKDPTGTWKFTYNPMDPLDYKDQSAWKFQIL

Question: For CGCCTC, which binding signal [1] is on record?
Answer: 1.47 fold enrichment (6-mer frequency, TF over GST control)

Question: What about the binding signal [2] of the same sequence?
Answer: 1.49 fold enrichment (6-mer frequency, TF over GST control)

Question: And the binding signal [3]?
Answer: 1.41 fold enrichment (6-mer frequency, TF over GST control)

Question: What about the binding signal [4] of the same sequence?
Answer: 1.39 fold enrichment (6-mer frequency, TF over GST control)

Question: What about the binding signal [5] of the same sequence?
Answer: 1.49 fold enrichment (6-mer frequency, TF over GST control)

Question: And the binding signal [6]?
Answer: 1.4 fold enrichment (6-mer frequency, TF over GST control)

Question: What about the binding signal [7] of the same sequence?
Answer: 1.27 fold enrichment (6-mer frequency, TF over GST control)

Question: And the binding signal [8]?
Answer: 1.51 fold enrichment (6-mer frequency, TF over GST control)

Question: What about the binding signal [9] of the same sequence?
Answer: 1.46 fold enrichment (6-mer frequency, TF over GST control)

Question: And the binding signal [10]?
Answer: 1.45 fold enrichment (6-mer frequency, TF over GST control)

Question: And the binding signal [11]?
Answer: 1.4 fold enrichment (6-mer frequency, TF over GST control)

Question: What about the binding signal [12] of the same sequence?
Answer: 1.1 fold enrichment (6-mer frequency, TF over GST control)

Question: What about the binding signal [13] of the same sequence?
Answer: 1.33 fold enrichment (6-mer frequency, TF over GST control)

Question: And the binding signal [14]?
Answer: 1.39 fold enrichment (6-mer frequency, TF over GST control)

Question: And the binding signal [15]?
Answer: 1.14 fold enrichment (6-mer frequency, TF over GST control)

Question: And the binding signal [16]?
Answer: 1.51 fold enrichment (6-mer frequency, TF over GST control)

Question: And the binding signal [17]?
Answer: 1.49 fold enrichment (6-mer frequency, TF over GST control)

Question: What about the binding signal [18] of the same sequence?
Answer: 1.05 fold enrichment (6-mer frequency, TF over GST control)

Question: And the binding signal [19]?
Answer: 1.42 fold enrichment (6-mer frequency, TF over GST control)
